Bioassay records: PubChem BioAssay, Johns Hopkins Ion Channel Center
KCNQ2 enhance: enhances the rat KCNQ2 potassium channel | CHO-K1 KCNQ2, FluxOR thallium flux fluorescence; stronger effect = higher value | 310,000 tested, 0.54% active | B-score at 10 µM;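 active = fluorescence ratio B-score at least 3 SD of library B-scores, with initial fluorescence B-score within 3 of them, cut at about 5.3 in these data; same plate scores as AID 2156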;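 also: B-score of peak minus minimum over baseline fluorescence ratio after K+ and Tl+ stimulus; positive B-score means potentiation of KCNQ2 with more thallium influx and brighter signal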
Target sequence (O88943 whole entry, looked up): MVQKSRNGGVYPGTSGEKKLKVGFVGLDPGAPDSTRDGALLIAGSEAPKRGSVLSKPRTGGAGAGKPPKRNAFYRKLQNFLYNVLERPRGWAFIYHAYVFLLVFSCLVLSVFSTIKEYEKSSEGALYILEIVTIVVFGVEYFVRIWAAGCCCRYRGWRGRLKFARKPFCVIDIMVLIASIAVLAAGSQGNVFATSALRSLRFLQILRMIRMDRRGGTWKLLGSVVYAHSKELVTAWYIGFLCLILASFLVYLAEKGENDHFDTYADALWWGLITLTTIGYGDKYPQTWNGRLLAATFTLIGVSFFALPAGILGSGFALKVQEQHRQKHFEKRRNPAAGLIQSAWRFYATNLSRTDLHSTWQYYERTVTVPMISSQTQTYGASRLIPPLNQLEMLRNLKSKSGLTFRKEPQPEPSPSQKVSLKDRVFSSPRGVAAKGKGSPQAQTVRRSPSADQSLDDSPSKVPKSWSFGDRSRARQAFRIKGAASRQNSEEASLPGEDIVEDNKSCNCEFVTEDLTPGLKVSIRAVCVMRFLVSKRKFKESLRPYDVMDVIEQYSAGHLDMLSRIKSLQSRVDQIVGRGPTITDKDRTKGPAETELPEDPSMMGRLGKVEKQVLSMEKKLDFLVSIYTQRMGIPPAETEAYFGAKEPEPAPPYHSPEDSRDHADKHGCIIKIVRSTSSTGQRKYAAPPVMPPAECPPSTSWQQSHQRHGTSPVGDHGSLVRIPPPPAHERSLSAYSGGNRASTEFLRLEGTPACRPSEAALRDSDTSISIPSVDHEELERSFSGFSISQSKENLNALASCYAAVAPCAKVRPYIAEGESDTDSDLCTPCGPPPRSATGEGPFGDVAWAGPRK
KCNQ2 block: inhibitors of rat KCNQ2 potassium channel; CHO-K1 KCNQ2, FluxOR thallium flux, 20 min; stronger effect = lower value; B-score at 10 µM; 310,000 tested, 1.1% active; AID 2156;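 active = fluorescence ratio B-score at most minus 3 library SDs, with starting brightness B-score within 2 library SDs, cut at about -5.5 in these data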
Active calls of the source: *; i = inactive; · = no result given. Rows were chosen to be rich in hits. Some 1.6% of all compounds tested hit in one or more screens of this group.

SMILES	KCNQ2 enhance	KCNQ2 block
COc1ccc(CCNC(=O)Cc2ccc([N+](=O)[O-])cc2)cc1OC	·	i
CCCCCc1nc2sc3c(c2c(=O)n1NC(=O)c1ccc([N+](=O)[O-])cc1)CC(C)(C)OC3	0.32	i
COc1cc(OC)c2c(=O)cc(-c3ccccc3)oc2c1	·	i
Cc1nc2ccc([N+](=O)[O-])cc2[nH]1	0.64	i
NC(=O)CSc1nccn1Cc1ccccc1	0.31	i
O=C(COc1ccccc1F)NCc1nc2ccccc2[nH]1	·	i
O=C(CSc1nc2ccccc2s1)N1c2ccccc2Sc2ccc(C(F)(F)F)cc21	-6.5	-6.5*
Cc1nn(C(C)C(=O)N/N=C/c2ccc(N(C)C)cc2)c(C)c1[N+](=O)[O-] (stereo not given)	·	i
O=C(Cn1c(=O)n(Cc2ccc3c(c2)OCO3)c(=O)c2ccccc21)N1CCCc2ccccc21	·	i
N#CC1=C(N)NC(SCC(=O)c2ccc(Br)cc2)=C(C#N)C12CCCCC2	-6.61	-6.61*
Cc1c(CCOC(=O)C2C3CC4CC(C3)CC2C4)sc[n+]1CC(=O)c1ccc(Br)cc1 (stereo not given)	-7.19	-7.19*
Cc1cc(Cl)c(S(N)(=O)=O)cc1OCC(=O)NC1CCCCC1	·	i
CCOc1c(C)cnc2c1c(=O)n(Cc1ccccc1Cl)c(=O)n2C	·	i
CCN(CC)S(=O)(=O)c1cc(C(=O)NCCN2CCOCC2)ccc1Cl	·	i
COc1cc(OC)cc(C(=O)NNc2nc3cc4c(cc3s2)OCO4)c1	2.08	i
COc1ccccc1N1CCN(/N=C/c2cccc(OC)c2O)CC1	·	i
CCCCN(CCCC)C(=S)NC(=O)c1ccccc1Cl	19.1*	i
Cc1ccc(C(=O)Nc2ccc(Nc3ccccc3)cc2)c(Cl)c1	·	i
CN1CCN(S(=O)(=O)c2cccc(C(=O)Nc3cc(C(F)(F)F)ccc3N3CCCCC3)c2)CC1	-7.27	-7.27*
COCc1cc(Sc2ccc(Cl)cc2)nc(-c2ccccc2)n1	-5.88	-5.88*
O=C(NCCCSc1ccccc1)c1cc(Br)ccc1O	·	i
COC(=O)COc1ccc(-n2cnnn2)cc1	1.84	i
Cc1cc(S(=O)(=O)NCc2ccco2)c(C)cc1Cl	·	i
Cc1c(Cl)cccc1NC(=O)CN1CCC(C(O)(c2ccccc2)c2ccccc2)CC1	-6.25	-6.25*
Cc1sc2ncnc(SCC(=O)N3CCCCC3)c2c1C	2.46	i
SMILES	KCNQ2 enhance	KCNQ2 block
CC(C)(C)OC(=O)NC(CCCCNC=O)C(=O)O (stereo not given)	-6.64	-6.64*
O=C(NNC(=S)Nc1ccc(F)c(Cl)c1)c1ccccc1Br	0.05	i
CCn1ccnc1CN(C)Cc1cn(-c2cccc(C)c2)nc1-c1cccc(F)c1	·	i
O=[N+]([O-])c1cccc(N/N=C/c2cc([N+](=O)[O-])ccc2O)c1	1.27	i
O=[N+]([O-])c1ccc(-c2cnc[nH]2)cc1	·	i
Cc1cc(C)c(OCC(=O)Nc2ccccc2N2CCCCC2)c(C)c1	-5.56	-5.56*
CCCCn1c(N)c(N(CCOC)C(=O)c2cc(Cl)nc3ccccc23)c(=O)[nH]c1=O	·	i
NC(=O)NC(CC(=O)NCc1ccc2c(c1)OCO2)c1ccccc1Cl (stereo not given)	0.01	i
Cc1ccc(NC(=O)[C@H](Cc2c[nH]c3ccccc23)NC(=O)[C@@H]2Cc3ccccc3CN2)c(C)c1	-6.7	-6.7*
O=C(CC1CCCCC1)NCCS(=O)(=O)N1CCN(c2ccccc2)CC1	0.82	i
COCc1cc(Sc2ccc(Br)cc2)nc(-c2ccccc2)n1	·	i
CC(/C=C1\SC(=S)N(NC(=O)c2ccncc2)C1=O)=C\c1ccccc1	3.16	i
CCCCCCCCC(=O)O	0.64	i
COc1ccc(C2CC(C)(c3ccc(OC)cc3OC)Nc3ccccc3N2)c(OC)c1 (stereo not given)	-6.4	-6.4*
O=C(Nc1cccc(F)c1)c1ccc(Br)o1	0.43	i
O=C(CN1CCN(S(=O)(=O)c2ccccc2)CC1)Nc1ccc2c(c1)CCC2	0.12	i
CCn1cc(/C=C(\NC(=O)c2ccccc2)C(=O)NCCCN2CCOCC2)c2ccccc21	·	i
O=C(O)c1sc2cc(C(F)(F)F)cnc2c1-c1cccs1	·	i
COc1cc(C(=O)NNC(=S)Nc2ccc(S(N)(=O)=O)cc2)cc(OC)c1OC	-6.09	-6.09*
CN1/C(=C\C(=O)COC(=O)c2ccc(O)cc2)C(C)(C)c2ccccc21	-6.21	-6.21*
CCOc1ccc(C(C)=O)cc1Cn1c(=O)oc2ccccc21	0.76	i
CN(C)c1ccc(C2OC(=O)C(C)(C)C(=O)C2(C)C)cc1 (stereo not given)	·	i
CCSc1nc2sc3c(c2c(=O)[nH]1)CC(C)(CC)OC3 (stereo not given)	·	i
COc1ccc(OCC(=O)Nc2c(C(=O)N(CCN(C)C)Cc3ccco3)oc3ccccc23)cc1	·	i
COC(=O)c1cn(NC(=O)c2ccc([N+](=O)[O-])cc2Cl)c(=O)c2ccccc12	0.65	i
SMILES	KCNQ2 enhance	KCNQ2 block
O=C(Nc1cc(S(=O)(=O)N2CCOCC2)ccc1N1CCCC1)c1ccc2c(c1)S(=O)(=O)c1ccccc1C2=O	-5.86	-5.86*
COc1ccccc1NC(=O)Cc1csc(NC(=O)c2ccccc2)n1	0.37	i
CC(c1cccs1)N(Cc1ccco1)C(=O)Nc1ccc(Cl)c(Cl)c1 (stereo not given)	-12.7	-12.7*
COc1cc(C(=O)Nc2nc(-c3cccs3)cs2)cc(OC)c1OC	-7.13	-7.13*
COc1ccc(C(=O)C2CCN(C(=O)Nc3ccccc3C)CC2)cc1	0.31	i
O=C(CN(C1CCCCC1)C1CCCCC1)N1CCc2ccccc2C1	-8.03	-8.03*
O=C(Nc1csc(Cc2c(Cl)cccc2Cl)n1)NN1CCOCC1	6.08*	i
O=C(Nc1ccccc1F)Nc1cc(S(=O)(=O)N2CCOCC2)ccc1N1CCCC1	0.12	i
O=c1cc(N2CCCCC2)c(-c2ccccc2)nn1Cc1ccc(Cl)cc1Cl	-7.68	-7.68*
COc1ccc(C2NC(=O)CCC2[N+](=O)[O-])c(OC)c1OC (stereo not given)	·	i
C=CC[C@H]1CC(C)=C[C@H](CC=C)N1C(=O)c1cc(COc2ccccc2SC)on1	-5.57	-5.57*
O=C(c1ccc(O)cc1)c1ccc(O)cc1O	1	i
CC1CN(c2nc3ccccc3nc2C(C#N)C(=O)NCc2ccc3c(c2)OCO3)CC(C)O1 (stereo not given)	-5.63	-5.63*
O=C(NCCN1CCCCCC1)C1CCCN1S(=O)(=O)c1cccc2nsnc12 (stereo not given)	1.2	i
CCSc1nnc(NC(=O)CSc2nnc(C)c(=O)n2N)s1	·	i
CCC(=O)Nc1c(C)cc(C)cc1Cl	1.21	i
Clc1cccc(CN2CCc3c([nH]c4ccccc34)C2)c1	·	i
CCN(CC)S(=O)(=O)c1ccc(N2CCOCC2)c(NC(=O)CCOc2ccccc2)c1	·	i
Cc1[nH]ccc(=O)c1Oc1ncc(C(F)(F)F)cc1Cl	·	i
OCCN1CCN(c2nc(-c3ccccc3)c3cc(Cl)ccc3n2)CC1	·	i
Cc1ccc(OCC(O)CNCc2ccccc2)cc1C (stereo not given)	·	i
